# Values without a mark were called inactive. The source made the active and inactive calls. The call rests on the fitted dose curve; in most records, active means well fitted curve in the direction sought with a large enough effect in the repeat runs; inconclusive means weak or mixed curves; inactive means flat fitted curve, though single readings scatter.
# Assay: qHTS assay to test for compound auto fluorescence at 590 nm (red) in HEK293 cell free culture (AID 720683)
# Details: cell-free medium autofluorescence, Ex540/Em590 red; series mostly up to 91.3 µM; fluorescence, % of fluorescent control: at the top concentration
# Text: U.S. Tox21 Program National Center for Advancing Translational Sciences [NCATS] NIH Chemical Genomics Center [NCGC] U.S. Environmental Protection Agency [EPA] National Institutes of Environmental Health Sciences [NIEHS] National Toxicology Program [NTP] U.S. Food and Drug Administration [FDA] Tox21 Assay Overview: Compound auto fluorescence often interferes with screening of the compound library against various biological targets and signaling pathways. Some of these compounds may have fluorophoric properties. Such properties may interfere with the assay outputs resulting in false positives and/or negatives. To decrease such complications and ensure the compound activities are relevant in terms of biological response, the Tox21 10K compound library was screened for auto fluorescence. From the fluorophores used as reporter signals in our screening assays, the auto fluorescence equivalencies of compounds against three fluorophores have been evaluated: Triamterene, Fluorescein and Rose Bengal sodium for blue, green and red fluorescence, respectively. The fluorescence intensities were measured using Excitation/Emission wavelengths at 405/460nm, 485/535nm and 540/590nm for blue, green and red labels, respectively. This assay includes the red fluorescence data.
# Tox21 Assay Protocol Summary: 5 uL of culture medium (DMEM containing 10% FBS) per well was dispensed into black wall/clear bottom 1536-well plates using a Multidrop Combi Dispenser (ThermoFisher Scientific, Waltham, MA). After 23 nL compound or DMSO vehicle was transferred into assay plate by a pintool work station (Kalypsys, San Diego, CA), fluorescence intensities in the assay plates were measured by an Envision (PerkinElmer, Shelton, CT) plate reader using three labels for measuring blue, green and red fluorescence at […] 460, 535 and 590nm respectively.
# On the % scale 0 is the no-effect control and ±100 the full control effect.
Compound,"fluorescence, % of fluorescent control",outcome
C=CCC1=C(C)C(OC(=O)C2C(C=C(C)C)C2(C)C)CC1=O (stereo not given),-0.69%,–
C[C@@H]1CC[C@@]2(OC1)O[C@H]1[C@@H](O)[C@H]3[C@@H]4CC[C@H]5C[C@@H](O[C@@H]6O[C@H](CO)[C@H](O[C@@H]7O[C@H](CO)[C@@H](O)[C@H](O[C@@H]8OC[C@@H](O)[C@H](O)[C@H]8O)[C@H]7O[C@@H]7O[C@H](CO)[C@@H](O)[C@H](O[C@@H]8O[C@H](CO)[C@@H](O)[C@H](O)[C@H]8O)[C@H]7O)[C@H](O)[C@H]6O)[C@H](O)C[C@]5(C)[C@H]4CC[C@]3(C)[C@H]1[C@@H]2C,-0.0355% [at 95.7 µM],–
CC(C)(C)C(O)/C(=C\c1ccc(Cl)cc1Cl)n1cncn1 (stereo not given),-0.707% [at 95.7 µM],–
CC(C)CC(C)(c1ccc(O)cc1)c1ccc(O)cc1,–,inactive
CCCCCCCCCCCCCN1CC(C)OC(C)C1 (stereo not given),-0.0515%,–
COc1cc(C=O)cc2c1[C@H](COC(N)=O)[C@]1(OC(C)=O)ON2C[C@H]2[C@@H]1N2C(C)=O,-0.114%,–
Cc1ccc(OP(=O)(Oc2ccccc2)Oc2ccccc2)cc1,0.0521% [at 95.7 µM],–
O=[N+]([O-])O.O=[N+]([O-])O.[Cd],0.405%,–
ClCc1ccc(Cl)cc1Cl,-0.0077%,–
C[C@]12CC[C@H]3[C@@H](CCC4=CC(=O)CC[C@@]43C)[C@@H]1CC[C@@H]2O,-0.2%,–
Cc1c(Cl)c(=O)oc2cc(OP(=O)(OCCCl)OCCCl)ccc12,-0.249% [at 46 µM],–
O=[N+]([O-])c1cc([N+](=O)[O-])c2ccccc2c1,0.525%,–
COP(=S)(OC)Oc1cc(Cl)c(Br)cc1Cl,-0.003%,–
CCOCn1c(-c2ccc(Cl)cc2)c(C#N)c(Br)c1C(F)(F)F,0.0005%,–
CCCCN(CCCC)C(=S)[S-].CCCCN(CCCC)C(=S)[S-].[Zn+2],–,inactive
Clc1ccc(CCC(Cn2ccnc2)Sc2c(Cl)cccc2Cl)cc1 (stereo not given),-0.0573% [at 18.6 µM],–
CSCCCN=C=S,-0.0649%,–
CCCN(CCC)CCc1c[nH]c2ccccc12,-0.0206%,–
CN(C)CCc1c[nH]c2ccc(O)cc12,-0.583%,–
N#CCCC(Br)(C#N)CBr (stereo not given),0.0363%,–

Compound,"fluorescence, % of fluorescent control",outcome
CC(C)OC(=S)S,0.0798%,–
N#CNC#N,-0.0153% [at 95.7 µM],–
c1ccc2c(c1)OCC(C1=NCCN1)O2 (stereo not given),0.0686% [at 46 µM],–
Cc1cc(N=Nc2ccccc2C)ccc1N,–,inactive
BrC(Br)C(Br)(Br)Br,-0.0427%,–
CC(C)OC(=O)C(O)(c1ccc(Cl)cc1)c1ccc(Cl)cc1,0.0915%,–
O=S(=O)(c1ccc(Cl)cc1)c1ccc(Cl)cc1,0.472%,–
CC(C)Oc1cccc(NC(=O)c2ccccc2C(F)(F)F)c1,-0.535%,–
CC(=O)O[C@H]1CC[C@@]2(C)C(=CC[C@@H]3[C@@H]2CC[C@]2(C)C(=O)CC[C@@H]32)C1,–,inactive
N#C/C=C/C#N,0.0131% [at 95.7 µM],–
CNC(C)Cc1ccc2c(c1)OCO2 (stereo not given),-0.64% [at 95.7 µM],–
O=c1[nH]c2ccccc2n1CCCN1CCC(n2c(=O)[nH]c3cc(Cl)ccc32)CC1,-0.0977% [at 46 µM],–
CC1(C)[C@H](C(=O)O[C@H](C#N)c2cccc(Oc3ccccc3)c2)[C@@H]1/C=C(\Cl)C(F)(F)F,0.0735%,–
COc1cc(N)c(Cl)cc1C(=O)NC1CN2CCC1CC2 (stereo not given),0.234% [at 46 µM],–
CCCCCCCCCCCCCCCC[n+]1ccccc1,–,inactive
CCOC(=O)OC1=C(c2cc(C)ccc2C)C(=O)NC12CCC(OC)CC2 (stereo not given),-0.327%,–
Clc1ccc(COC(Cn2ccnc2)c2ccc(Cl)cc2Cl)cc1 (stereo not given),–,inactive
S=C=Nc1cccc2ccccc12,0.056%,–
ClC1=C(Cl)[C@]2(Cl)[C@@H]3[C@@H]4C[C@@H]([C@H]5O[C@@H]45)[C@@H]3[C@@]1(Cl)C2(Cl)Cl,-0.74%,–
Nc1ccccc1C(=O)Oc1ccc2ccccc2c1,-0.132%,–

# From PubChem BioAssay (Tox21)
